± gives the standard deviation of the averaged measurements. About 6,500 targets were measured; listed, in parts, are those with the largest changes and a random draw of the rest.
Compound: Nc1ncnc2c1ncn2[C@@H]1O[C@H](COP(=O)(O)OP(=O)(O)OP(=O)(O)O)[C@@H](O)[C@H]1O [adenosine triphosphate]
Assay: NP40-soluble protein abundance relative to vehicle (solubility fold change) (ratio); higher = more soluble protein in presence of ATP
Outline: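 In three independent experiments, Jurkat crude lysate made by Dounce homogenisation was treated for 10 min at room temperature and then 3 min at 37 °C with eight concentrations ranging from 0.1 to 10 mM. It was then solubilised with 0.8% NP40 plus benzonase for 60 min at 4 °C and ultracentrifuged. The supernatant was TMT-labelled for LC-MS/MS, and each value is the fold change against the detergent-processed vehicle for the same replicate, using vsn-normalised intensities.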

Sequence of UniProt Q4FZB7 (Q4FZB7 whole entry, looked up): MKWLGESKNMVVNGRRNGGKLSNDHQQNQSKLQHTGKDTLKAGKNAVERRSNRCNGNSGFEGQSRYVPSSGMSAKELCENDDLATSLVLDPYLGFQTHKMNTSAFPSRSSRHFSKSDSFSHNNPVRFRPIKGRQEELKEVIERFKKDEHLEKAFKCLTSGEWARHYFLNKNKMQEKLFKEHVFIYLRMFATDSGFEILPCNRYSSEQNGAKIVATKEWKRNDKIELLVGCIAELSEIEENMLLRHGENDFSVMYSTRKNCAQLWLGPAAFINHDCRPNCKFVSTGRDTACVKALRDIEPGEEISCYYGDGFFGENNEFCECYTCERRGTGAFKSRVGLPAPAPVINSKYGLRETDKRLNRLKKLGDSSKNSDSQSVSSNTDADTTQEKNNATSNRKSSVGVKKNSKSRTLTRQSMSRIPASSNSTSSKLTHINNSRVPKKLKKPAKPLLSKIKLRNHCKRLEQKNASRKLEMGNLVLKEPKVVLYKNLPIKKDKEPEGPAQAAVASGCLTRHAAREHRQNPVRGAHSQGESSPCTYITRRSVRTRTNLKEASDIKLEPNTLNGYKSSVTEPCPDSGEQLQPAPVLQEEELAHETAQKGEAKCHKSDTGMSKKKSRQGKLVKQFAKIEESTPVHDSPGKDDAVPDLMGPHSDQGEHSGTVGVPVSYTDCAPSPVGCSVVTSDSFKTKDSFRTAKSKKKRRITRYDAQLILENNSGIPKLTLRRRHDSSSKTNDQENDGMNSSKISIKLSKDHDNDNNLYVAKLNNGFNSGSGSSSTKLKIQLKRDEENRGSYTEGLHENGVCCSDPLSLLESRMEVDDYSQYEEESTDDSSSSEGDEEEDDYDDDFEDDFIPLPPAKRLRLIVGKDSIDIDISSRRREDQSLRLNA
Sequence of UniProt Q15819 (Q15819 whole entry): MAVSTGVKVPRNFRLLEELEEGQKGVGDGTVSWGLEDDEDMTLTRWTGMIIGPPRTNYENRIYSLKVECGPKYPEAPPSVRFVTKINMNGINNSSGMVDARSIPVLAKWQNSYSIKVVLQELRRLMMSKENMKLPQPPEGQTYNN
Sequence of UniProt Q8NI77 (Q8NI77 whole entry): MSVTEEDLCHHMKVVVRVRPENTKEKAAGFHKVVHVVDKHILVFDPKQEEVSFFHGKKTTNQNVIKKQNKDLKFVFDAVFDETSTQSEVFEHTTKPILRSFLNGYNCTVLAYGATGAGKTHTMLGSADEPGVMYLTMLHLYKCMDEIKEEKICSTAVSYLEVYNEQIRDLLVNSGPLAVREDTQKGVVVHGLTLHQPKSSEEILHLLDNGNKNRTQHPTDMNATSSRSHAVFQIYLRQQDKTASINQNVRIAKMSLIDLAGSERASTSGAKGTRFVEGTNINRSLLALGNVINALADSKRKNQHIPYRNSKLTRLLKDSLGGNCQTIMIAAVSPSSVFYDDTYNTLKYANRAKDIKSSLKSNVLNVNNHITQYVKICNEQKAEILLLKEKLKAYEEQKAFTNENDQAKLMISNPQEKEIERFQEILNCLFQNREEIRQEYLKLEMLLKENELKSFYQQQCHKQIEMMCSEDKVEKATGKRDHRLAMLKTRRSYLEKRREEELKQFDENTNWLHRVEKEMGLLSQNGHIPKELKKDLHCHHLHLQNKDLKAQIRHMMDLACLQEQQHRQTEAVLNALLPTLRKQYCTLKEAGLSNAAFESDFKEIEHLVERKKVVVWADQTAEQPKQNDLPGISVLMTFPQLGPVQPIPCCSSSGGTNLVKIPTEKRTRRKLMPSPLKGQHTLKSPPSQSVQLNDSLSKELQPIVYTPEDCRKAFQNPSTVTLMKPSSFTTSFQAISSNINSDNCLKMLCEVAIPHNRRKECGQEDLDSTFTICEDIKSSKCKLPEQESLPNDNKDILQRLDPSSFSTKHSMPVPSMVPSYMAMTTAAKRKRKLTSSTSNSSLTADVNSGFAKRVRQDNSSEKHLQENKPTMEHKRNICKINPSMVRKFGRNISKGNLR
Sequence of UniProt Q8TAD8 (Q8TAD8 whole entry): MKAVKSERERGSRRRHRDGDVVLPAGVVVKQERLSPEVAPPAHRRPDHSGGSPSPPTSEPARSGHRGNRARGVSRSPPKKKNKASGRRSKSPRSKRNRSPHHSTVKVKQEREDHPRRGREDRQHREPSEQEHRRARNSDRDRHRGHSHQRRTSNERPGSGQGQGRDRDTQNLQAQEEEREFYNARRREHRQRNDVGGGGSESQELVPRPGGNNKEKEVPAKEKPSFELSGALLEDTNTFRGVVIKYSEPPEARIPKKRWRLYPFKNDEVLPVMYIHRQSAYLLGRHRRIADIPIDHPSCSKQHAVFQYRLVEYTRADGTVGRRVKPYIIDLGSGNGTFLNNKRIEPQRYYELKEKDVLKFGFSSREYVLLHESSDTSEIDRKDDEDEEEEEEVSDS
Sequence of UniProt Q86Y01 (Q86Y01 whole entry): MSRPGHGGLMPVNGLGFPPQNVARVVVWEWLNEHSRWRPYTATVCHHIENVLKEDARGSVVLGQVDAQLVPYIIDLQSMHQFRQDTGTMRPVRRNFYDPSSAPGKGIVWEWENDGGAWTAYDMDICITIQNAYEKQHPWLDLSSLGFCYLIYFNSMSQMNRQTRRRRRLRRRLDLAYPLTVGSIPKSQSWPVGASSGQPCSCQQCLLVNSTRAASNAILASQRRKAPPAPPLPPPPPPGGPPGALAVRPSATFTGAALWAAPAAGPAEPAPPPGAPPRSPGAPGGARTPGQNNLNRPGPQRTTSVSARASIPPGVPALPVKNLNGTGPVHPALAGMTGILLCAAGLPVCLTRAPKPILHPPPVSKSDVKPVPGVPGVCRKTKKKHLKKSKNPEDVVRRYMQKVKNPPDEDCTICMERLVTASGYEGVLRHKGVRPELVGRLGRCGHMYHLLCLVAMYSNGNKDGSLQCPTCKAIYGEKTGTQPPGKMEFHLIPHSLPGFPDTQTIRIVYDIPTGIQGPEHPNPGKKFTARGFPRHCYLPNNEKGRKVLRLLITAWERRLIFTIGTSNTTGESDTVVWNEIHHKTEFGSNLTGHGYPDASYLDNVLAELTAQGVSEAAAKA
Sequence of UniProt Q6P1L5 (Q6P1L5 whole entry): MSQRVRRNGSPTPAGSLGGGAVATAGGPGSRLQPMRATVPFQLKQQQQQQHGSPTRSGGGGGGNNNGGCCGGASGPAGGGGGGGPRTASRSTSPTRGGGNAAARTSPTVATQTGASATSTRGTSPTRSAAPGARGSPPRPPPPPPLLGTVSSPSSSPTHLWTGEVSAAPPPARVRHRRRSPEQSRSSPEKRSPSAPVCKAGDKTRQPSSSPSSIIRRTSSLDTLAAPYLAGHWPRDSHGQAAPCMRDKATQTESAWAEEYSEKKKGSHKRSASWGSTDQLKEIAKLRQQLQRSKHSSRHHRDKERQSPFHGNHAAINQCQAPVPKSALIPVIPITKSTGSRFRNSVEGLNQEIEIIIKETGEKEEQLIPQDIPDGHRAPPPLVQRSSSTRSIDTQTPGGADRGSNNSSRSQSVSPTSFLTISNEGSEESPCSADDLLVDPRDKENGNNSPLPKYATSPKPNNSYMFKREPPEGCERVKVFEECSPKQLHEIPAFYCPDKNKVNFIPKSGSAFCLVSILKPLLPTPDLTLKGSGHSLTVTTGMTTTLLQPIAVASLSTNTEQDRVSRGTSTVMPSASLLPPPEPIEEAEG
Sequence of UniProt Q8IY47 (Q8IY47 whole entry): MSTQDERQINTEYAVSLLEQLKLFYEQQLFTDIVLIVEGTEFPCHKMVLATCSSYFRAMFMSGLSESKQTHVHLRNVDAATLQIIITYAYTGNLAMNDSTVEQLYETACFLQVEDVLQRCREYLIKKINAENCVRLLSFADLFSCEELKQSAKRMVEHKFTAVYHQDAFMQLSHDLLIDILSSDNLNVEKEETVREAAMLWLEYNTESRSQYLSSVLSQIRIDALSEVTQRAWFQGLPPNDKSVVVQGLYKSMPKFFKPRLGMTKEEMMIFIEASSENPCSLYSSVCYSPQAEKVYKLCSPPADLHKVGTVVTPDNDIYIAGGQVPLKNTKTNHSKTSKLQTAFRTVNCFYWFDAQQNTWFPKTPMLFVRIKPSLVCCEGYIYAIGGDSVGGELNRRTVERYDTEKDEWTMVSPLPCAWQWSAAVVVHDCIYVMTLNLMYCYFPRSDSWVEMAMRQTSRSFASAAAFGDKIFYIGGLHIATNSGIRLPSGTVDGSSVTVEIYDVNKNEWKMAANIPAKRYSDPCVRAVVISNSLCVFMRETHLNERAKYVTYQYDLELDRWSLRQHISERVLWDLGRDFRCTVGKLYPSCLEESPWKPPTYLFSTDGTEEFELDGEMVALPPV
Sequence of UniProt Q13601 (Q13601 whole entry): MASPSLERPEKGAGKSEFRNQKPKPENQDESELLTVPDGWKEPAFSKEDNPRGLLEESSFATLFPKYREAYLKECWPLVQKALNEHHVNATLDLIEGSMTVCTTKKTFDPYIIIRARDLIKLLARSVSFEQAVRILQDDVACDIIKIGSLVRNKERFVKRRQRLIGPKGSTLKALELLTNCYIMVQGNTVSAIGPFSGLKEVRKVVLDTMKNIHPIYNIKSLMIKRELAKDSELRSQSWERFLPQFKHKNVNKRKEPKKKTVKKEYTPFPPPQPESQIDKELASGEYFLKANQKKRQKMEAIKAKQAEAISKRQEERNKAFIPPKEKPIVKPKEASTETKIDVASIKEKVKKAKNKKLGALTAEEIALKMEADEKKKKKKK
Sequence of UniProt Q13247 (Q13247 whole entry, looked up): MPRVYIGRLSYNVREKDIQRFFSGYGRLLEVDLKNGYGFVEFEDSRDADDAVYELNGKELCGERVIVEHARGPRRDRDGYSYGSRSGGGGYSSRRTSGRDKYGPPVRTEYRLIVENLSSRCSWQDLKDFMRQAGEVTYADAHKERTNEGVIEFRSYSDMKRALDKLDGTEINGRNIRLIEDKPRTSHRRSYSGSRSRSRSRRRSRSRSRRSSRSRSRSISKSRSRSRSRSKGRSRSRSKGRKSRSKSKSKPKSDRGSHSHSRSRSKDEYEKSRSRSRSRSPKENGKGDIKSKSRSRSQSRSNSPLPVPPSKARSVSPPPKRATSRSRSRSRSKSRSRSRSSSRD

Target	NP40-soluble protein abundance (concentration: 1mM)	NP40-soluble protein abundance (concentration: 2mM)	NP40-soluble protein abundance (concentration: 4mM)	NP40-soluble protein abundance (concentration: 6mM)	NP40-soluble protein abundance (concentration: 8mM)	NP40-soluble protein abundance (concentration: 10mM)
UniProt Q16611|Q16611-2	1.01 ± 0.036	0.985 ± 0.023	1.02 ± 0.09	1.05 ± 0.045	0.997 ± 0.077	0.993 ± 0.087
UniProt Q13438|Q13438-7	0.953 ± 0.036	0.953 ± 0.049	0.94 ± 0.056	0.99 ± 0.069	0.939 ± 0.031	0.952 ± 0.045
UniProt Q15906|Q15906-2	1.13 ± 0.12	1.13 ± 0.092	1.22 ± 0.12	1.27 ± 0.23	1.24 ± 0.12	1.26 ± 0.13
UniProt Q2KHT3|Q2KHT3-2	1.04 ± 0.045	0.967 ± 0.1	0.963 ± 0.11	0.999 ± 0.093	1.04 ± 0.15	1.02 ± 0.17
UniProt Q16181|Q16181-2	0.891 ± 0.15	0.979 ± 0.023	0.9086 ± 0.0056	0.963 ± 0.076	0.957 ± 0.026	0.911 ± 0.046
UniProt Q14289|Q14289-2|H0YB74	1.03 ± 0.04	1.04 ± 0.042	1.02 ± 0.04	0.981 ± 0.06	1.01 ± 0.04	1 ± 0.064
UniProt Q4FZB7	0.985 ± 0.15	1.1 ± 0.23	1.07 ± 0.11	1.01 ± 0.16	1.01 ± 0.029	0.983 ± 0.065
UniProt Q32P28|Q32P28-3|Q32P28-4	1.13 ± 0.023	1.15 ± 0.025	1.2 ± 0.077	1.19 ± 0.043	1.22 ± 0.051	1.198 ± 0.0094
UniProt Q86U06|Q86U06-2|Q86U06-4|Q86U06-5|G3XAP0	1.5 ± 0.41	1.53 ± 0.31	1.48 ± 0.33	1.76 ± 0.46	1.56 ± 0.41	1.46 ± 0.49
SNIP1 (UniProt Q8TAD8)	1.18 ± 0.044	1.22 ± 0.055	1.44 ± 0.085	1.57 ± 0.098	1.67 ± 0.11	1.8 ± 0.1
FAM117B (UniProt Q6P1L5)	0.945 ± 0.048	0.984 ± 0.061	0.97 ± 0.039	0.978 ± 0.042	0.952 ± 0.069	0.946 ± 0.032
KRR1 (UniProt Q13601)	1.12 ± 0.012	1.16 ± 0.043	1.23 ± 0.066	1.27 ± 0.047	1.29 ± 0.026	1.42 ± 0.033
UniProt Q8TCD5|J3KRC4	1 ± 0.021	1.02 ± 0.04	1.01 ± 0.057	0.942 ± 0.15	1.01 ± 0.11	0.954 ± 0.091
UniProt Q86UY6	1.39 ± 0.18	1.46 ± 0.14	1.56 ± 0.21	1.66 ± 0.26	1.69 ± 0.21	1.69 ± 0.15
UniProt Q86Y01	0.964 ± 0.033	1.05 ± 0.022	1.12 ± 0.065	1.05 ± 0.088	1.09 ± 0.012	1.15 ± 0.1
UniProt Q8N137|Q8N137-2|Q8N137-3|Q8N137-4|Q8N137-5	0.92 ± 0.024	1.032 ± 0.006	1.15 ± 0.056	0.983 ± 0.054	0.945 ± 0.026	0.947 ± 0.2
UniProt Q86Y56	0.992 ± 0.076	0.985 ± 0.067	0.954 ± 0.036	0.917 ± 0.082	0.937 ± 0.046	0.976 ± 0.052
KIF18A (UniProt Q8NI77)	1.09 ± 0.11	0.996 ± 0.2	1.09 ± 0.035	1.06 ± 0.013	1.09 ± 0.18	1.18 ± 0.16
UniProt Q15397	1.28 ± 0.054	1.39 ± 0.058	1.53 ± 0.073	1.6 ± 0.13	1.7 ± 0.042	1.96 ± 0.12
UBE2V2 (UniProt Q15819)	0.932 ± 0.018	0.904 ± 0.027	0.9 ± 0.045	0.922 ± 0.032	0.885 ± 0.035	0.853 ± 0.028
UniProt Q13247|Q13247-3	1.84 ± 0.25	1.98 ± 0.19	2 ± 0.21	2.28 ± 0.23	2.17 ± 0.17	2.15 ± 0.25
UniProt Q13057|Q13057-2	1.01 ± 0.061	1.02 ± 0.072	1.02 ± 0.086	0.962 ± 0.094	1.04 ± 0.095	1.02 ± 0.075
UniProt Q4G0J3|Q4G0J3-3	1.17 ± 0.046	1.22 ± 0.047	1.36 ± 0.021	1.507 ± 0.0071	1.56 ± 0.049	1.71 ± 0.018
UniProt Q8NI08-2	0.989 ± 0.064	1.03 ± 0.032	1.01 ± 0.016	1.02 ± 0.022	0.989 ± 0.039	0.993 ± 0.024
BNIP1 (UniProt Q12981)	0.986 ± 0.051	0.983 ± 0.05	0.98 ± 0.07	1 ± 0.012	0.971 ± 0.049	0.932 ± 0.053
KBTBD2 (UniProt Q8IY47)	1.14 ± 0.13	1.11 ± 0.027	1.15 ± 0.07	1.05 ± 0.044	1.16 ± 0.13	1.08 ± 0.026

Reference: the supplement of paper PMC6411743
